Bioassay records as filed in PubChem.
Hits are enriched below; roughly 19% of the tested compounds scored in any of these assays.
CHX counter: Cycloheximide Counterscreen for Small Molecule Inhibitors of Shiga Toxin; cell reporter, cycloheximide protein synthesis inhibition counterscreen; max response, %; hit rate 12% among 300,000; AID 2314, 2010; in the data active means max response mostly above about 13%, no sharp cut-off; inactive means mostly below about 14%; further: read at 38.3 µM for the half of the compounds with a filed dose
Pf growth 48h: Primary qHTS for delayed death inhibitors of the malarial parasite plastid, 48 hour incubation. Potency, µM (series often up to 28.7 µM), hits mostly inhibitors. hit rate 5.9% among 310,000. P. falciparum luciferase growth in erythrocytes, 48 h
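Luciferase-expressing parasites in RBCs, 2% Hct / 0.1% parasitemia final; RPMI 1640 + 0.5% Albumax; 37 C, 5% CO2, one generation; luminescence read-out, lower signal = inhibition.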
SARS PLP yeast: qHTS of Yeast-based Assay for SARS-CoV PLP; S. cerevisiae expressing SARS-CoV PLpro, growth rescue; Potency, µM (series often up to 32.9 µM), hits mostly activators; hit rate 0.19% among 330,000; AID 485353, 2010; calls by dose curve; further: nearly all actives have a fitted effect of over 55% in size
AMA1 RON2 block: qHTS for Inhibitors of AMA1-RON; Towards Development of Antimalarial Drug Lead: Primary Screen; Plasmodium falciparum AMA1 (3D7) - RON2 peptide interaction; AlphaScreen AMA1-biotinylated RON2 peptide binding; Potency, µM (titrated, usually from 58.2 µM), usual class: inhibitors; hit rate 0.2% among 360,000; further: nearly all actives have a fitted effect of over 45% in size
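AMA1 (3D7) with his tag at 25 nM final met compounds first, then biotinylated RON2 peptide at 25 nM; detection used donor plus acceptor beads, 10 µg/mL apiece, read by AlphaScreen after 30 min at room temperature.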
Shiga inhibitor: A qHTS for Small Molecule Inhibitors of Shiga Toxin; Vero cells, Shiga toxin protein synthesis inhibition reporter; AID 2315, 2010; inhibition, % at 38.7 µM; hit rate 9.2% among 290,000; in the data active means inhibition mostly above about 28%, no sharp cut-off; inactive means mostly below about 43%
Pf growth 96h: Primary qHTS for delayed death inhibitors of the malarial parasite plastid, 96 hour incubation. hit rate 6.9% among 320,000. P. falciparum luciferase reporter growth, 96 h. Potency, µM (top dose mostly 28.7 µM), most hits filed as inhibitors
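Plates of compound plus infected erythrocytes (2% hematocrit, 0.05% parasitemia final) incubate 96 hours, 37 C, 5% CO2. Detection reagent added; reduced luminescence from the parasites' luciferase reporter flags inhibition.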
Of the large screens only hits and unclear results are named; the others gave an inactive call. Unless noted, the call rests on the fitted dose curve; in most records, active means well fitted curve in the direction sought with a large enough effect; inconclusive means small, poorly fitted or top-dose-only effect, or another doubt; inactive means no such curve, though single readings can be large; an effect the other way counts as inactive or inconclusive.

O=C(COC(=O)COc1ccccc1)Nc1ncc([N+](=O)[O-])s1	none (no result: CHX counter, Shiga inhibitor)
COc1ccc(-c2cc(C(=O)NCC(c3ccccc3)N(C)C)c3ccccc3n2)cc1OC (stereo not drawn)	Pf growth 48h 10µM, Pf growth 96h 9.3µM
S=C1NNC2(CC3CC2C2CCCC32)NN1 (stereo not drawn)	CHX counter 15.6
COc1ccc(-c2cn3c4c(sc3n2)CCCC4)cc1	CHX counter 36 (no result: Pf growth 48h)
CC1CCC(N2CCN(c3ccc([N+](=O)[O-])cc3)CC2)CC1 (stereo not drawn)	AMA1 RON2 block inconclusive (no result: SARS PLP yeast)
O=C(O)c1cc(S(=O)(=O)N2CCOCC2)c(Sc2ccccn2)cc1Sc1ccccn1	Pf growth 96h inconclusive
Cc1nc(N)sc1C(=O)N/N=C/c1cccnc1	none
COC(=O)c1ccc(/C=N/NC(=S)NC(C)C)cc1	Pf growth 96h inconclusive
CN(Cc1ccccc1)C(=O)c1[nH]cnc1C(=O)Nc1ccccc1F	none (no result: CHX counter, Pf growth 48h, SARS PLP yeast, Shiga inhibitor, Pf growth 96h)
O=C(CSc1nc2[nH]ncc2c(=O)[nH]1)Nc1ccccc1F	Pf growth 48h inconclusive (no result: CHX counter, Shiga inhibitor)
Cc1noc(-c2ccc(CSCCC(=O)O)cc2)c1NC(=O)OC(C)c1ccccc1Cl (stereo not drawn)	none (no result: Pf growth 48h, SARS PLP yeast, AMA1 RON2 block, Pf growth 96h)
CC[C@H](C)[C@H](NC(=O)[C@H](Cc1ccc(O)cc1)NC(=O)[C@@H]1CCCN1C(=O)[C@H](CCCN=C(N)N)NC(=O)[C@H](CCCN=C(N)N)NC(=O)[C@@H]1CCCN1C(=O)[C@H](CCCCN)NC(=O)[C@H](CC(N)=O)NC(=O)[C@H](CCC(N)=O)NC(=O)[C@H](Cc1ccc(O)cc1)NC(=O)[C@H](CC(C)C)NC(=O)[C@@H]1CCC(=O)N1)C(=O)N[C@@H](CC(C)C)C(=O)O	none (no result: Pf growth 48h, SARS PLP yeast, AMA1 RON2 block, Pf growth 96h)
COc1cc(CNn2c(C)n[nH]c2=S)cc(Cl)c1OCC(=O)NC(C)(C)C	CHX counter 11, Pf growth 48h inconclusive, Pf growth 96h inconclusive
COc1ccc(NC(=O)C2CCCN(C(=O)Nc3ccc(OC)cc3)C2)cc1 (stereo not drawn)	Pf growth 96h 10µM
Cc1cccc(C(=O)N[C@H](C(=O)Nc2nnc(C3CC3)s2)C(C)C)c1	none
CCO[C@H]1OC(C(N)=O)=C[C@@H](c2ccccc2)[C@@H]1CCCO	Pf growth 48h inconclusive
NC(=O)COC(=O)c1ccc2noc(-c3ccccc3)c2c1	CHX counter 57, Shiga inhibitor 81 (no result: Pf growth 48h)
O=C(O)CSCC(=O)Nc1ccc(-c2nc3ccccc3s2)cc1	CHX counter 35, Shiga inhibitor 54
COc1ccc(CCN2CN(S(=O)(=O)c3ccc(C)cc3)c3nc4ccccc4nc32)cc1OC	none
COc1ccc(C(=O)[C@H]2[C@H]3C(=O)N(c4ccc(C)cc4)C(=O)[C@H]3C3C=CC=NN32)cc1 (stereo partly drawn)	CHX counter 18.8
O=C(Nc1ccc([N+](=O)[O-])cc1)c1ccc(S(=O)(=O)N2CCCC2)cc1	Pf growth 48h inconclusive, Pf growth 96h 11.7µM
O=C(COc1ccc(Cl)cc1)N(Cc1ccccc1)c1nc(-c2ccccc2)cs1	Pf growth 48h 1.5µM
Cc1ccc(C(=O)Nc2ccc(SC(F)F)cc2)s1	CHX counter 51, Shiga inhibitor 109
C[C@@H](C(=O)OCn1nnc2ccccc2c1=O)N1C(=O)C2CCCCC2C1=O (stereo partly drawn)	none
COc1ccc(C(=S)Nc2ccc(N(C)C)cc2)cc1	CHX counter 37.1, Shiga inhibitor 77.7 (no result: Pf growth 96h)
CC(=O)N=c1c(C#N)cc2c(=O)n3ccccc3nc2n1Cc1ccccc1	Pf growth 48h inconclusive, Pf growth 96h 8.3µM
O=C(Nc1ccccc1O)c1c(O)c2c([nH]c1=O)CCCC2	CHX counter 40, Shiga inhibitor 116
C=CCN1C(=O)N/C(=C/c2ccc(N3CCOCC3)o2)C1=O	Pf growth 48h inconclusive, Pf growth 96h inconclusive (no result: AMA1 RON2 block)
CC1=C(CC(=O)NCC(=O)NCC(=O)O)c2cc(F)ccc2/C1=C/c1ccc(S(C)=O)cc1 (stereo not drawn)	none
CC1=CC(=C(C#N)c2nc3ccccc3s2)C=C(C)N1c1ccc(F)cc1	Pf growth 48h inconclusive, Pf growth 96h inconclusive
CC(C)c1ccc(-c2nc3ccccc3s2)cc1	Pf growth 96h inconclusive
CC(=O)Nc1ccc(-c2cc(-c3ccc(NC(C)=O)cc3)nc(-c3ccccc3)n2)cc1	Pf growth 96h inconclusive
COc1cc(-c2cc(C(=O)N(C)Cc3ccccc3)c3ccccc3n2)cc(OC)c1OC	Pf growth 48h 13.1µM, Pf growth 96h inconclusive
CN1CCN(CC(=O)Nc2cccc(S(=O)(=O)N(C)c3ccccc3)c2)CC1	none (no result: CHX counter, Shiga inhibitor)
C#Cc1ccc(C(=O)Nc2ccc(N3CCC(C)CC3)c(C(N)=O)c2)cc1	Pf growth 48h 1.9µM, Pf growth 96h inconclusive
Fc1ccc(NC(=S)N/N=C/c2ccc(F)c(F)c2)cc1	CHX counter 29, Pf growth 96h inconclusive
